The results in this text go back to PubChem BioAssay (Tox21).

Where “and” joins values, the source holds several entries; their conditions need not be identical. Equal entries are not always repeated. Inconclusive results are not listed. A number with no mark means an inactive call. Calls of active or inactive are those of the source. Calls follow the shape of the dose curve; as a rule, active = well fitted curve in the direction sought with a large enough effect in the repeat runs; inconclusive = weak or mixed curves; inactive = no such curve, though single readings can be large; an effect the other way counts as inactive or inconclusive.

Assay [1] in a line: qHTS assay to identify small molecule antagonists of the retinoid acid receptor (RAR) signaling pathway - cell viability counter screen (AID 1159551). Also: nearly all actives have a fitted effect of over 35% in size. Also: potency is read from the fitted curve at half-maximal effect. As to activity change, negative = cytotoxicity: % is scaled to controls: 0 for no effect and ±100 for the full control effect. The essentials:
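Measured by luminescent ATP detection, viability reflects C3RL4 cells treated 6 h at 37 C with test chemicals in the presence of 1 uM (final) retinol.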
For orientation: In qHTS, concentration-response curves come from the screen itself.

The nature of assay [2]: qHTS assay to identify small molecule antagonists of the retinoic acid receptor (RAR) signaling pathway (AID 1159552; also: potency is read from the fitted curve at half-maximal effect; nearly all actives have a fitted effect of over 50% in size). The essentials: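 Test chemicals and DMSO controls were pin-transferred onto C3RL4 cells a day after seeding; retinol (1 uM final) followed at once. Luminescent reporter output was quantified after 6 hr of co-incubation and 30 min with detection reagent.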

Assay [3] is described as follows: qHTS assay to identify small molecule antagonists of the estrogen related receptor (ERR) signaling pathway from Tox21 library - cell viability counter screen (AID 1224834). Also: nearly all actives have a fitted effect of over 30% in size. Also: potency is read from the fitted curve at half-maximal effect. The essentials:
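Seeded ERR cells were rested 6 h at 37 C/5% CO2 before compounds, positive and negative controls or DMSO were added. Incubation continued for 17.5 h, and viability was then quantified by CellTiter-Fluor fluorescence.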

Assay [4] is described as follows: qHTS assay to identify small molecule agonists of the retinoic acid receptor (RAR) signaling pathway (AID 1159553). Also: potency is read from the fitted curve at half-maximal effect. The essentials:
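6 hr compound exposure (DMSO vehicle) of overnight-plated C3RL4 RARE-luc cells at 37 C; luminescence quantified after 30 min RT with luciferase reagent.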

Assay [5] can be described thus: qHTS assay to identify small molecule antagonists of the estrogen related receptor (ERR) signaling pathway - cell viability counter screen (AID 1224818). Also: series mostly up to about 46 µM; % is scaled to controls: 0 for no effect and ±100 for the full control effect. The essentials: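 Compounds dissolved in DMSO were applied to ERR cells seeded at 2,000 per well 6 h earlier. Cell viability followed 17.5 h later via 30-min CellTiter-Fluor fluorescence.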
Assay [6] can be described thus: qHTS assay to identify small molecule antagonists of the estrogen related receptor signaling pathway with the pleiotropic PPARgamma coactivator (PGC) cell viability counter screen (AID 1224822; also: series mostly up to about 46 µM; % is scaled to controls: 0 for no effect and ±100 for the full control effect). The essentials: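 Counter screen for cell viability: PGC/ERR cells, 6 h pre-incubation after plating, 17.5 h compound exposure at 37 C, fluorescence from CellTiter-Fluor after 30 min.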

Assay [7] in a line: qHTS assay to identify small molecule antagonists of the estrogen related receptor (ERR) signaling pathway (AID 1224819;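 also: luminescence from an ERR-driven luciferase reporter measured with One-Glo reagent; series mostly up to about 46 µM; % is scaled to controls: 0 for no effect and ±100 for the full control effect; nearly all actives have a fitted effect of over 50% in size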). The essentials:
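Compounds dissolved in DMSO were pin-transferred onto ERR cells that had been plated 6 h earlier, and cells were then incubated 18 h at 37 C; signal was luciferase luminescence via One-Glo.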

A short description of assay [8]: qHTS assay to identify small molecule agonists of the estrogen related receptor (ERR) signaling pathway (AID 1224820). Also: % is scaled to controls: 0 for no effect and ±100 for the full control effect. The essentials:
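An ERR cell line provided by NTP was seeded at 2,000 cells per well and allowed to settle for 6 h before compounds in DMSO were added. After 18 h at 37 C, luciferase activity was measured by One-Glo luminescence.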

Consider `Cc1cc(Cc2cc(C)cc(C(C)(C)C)c2O)c(O)c(C(C)(C)C)c1`, for which the Potency in assay [1] was 54.8 µM (active) and 48.6 µM (active); in assay [2] it was 43.5 µM (active) and 61.1 µM (active); in assay [3] it was 48.8 µM (active) and 43.3 µM (active).
For the compound `Cc1occc(=O)c1OC(=O)C(C)C`, the Potency result in assay [1], in assay [4] and in assay [3] was “inactive” throughout.
As to `Nc1cc(S(=O)(=O)O)cc2cc(S(=O)(=O)O)cc(O)c12`, the Potency result in assay [1] and in assay [4] was “inactive” in each case.
With `CCCCC/C=C/CC1CC(=O)OC1=O` (stereo unspecified), the Potency entry in assay [1], in assay [4] and in assay [3] was “inactive” each time.
Consider `CC(=O)CC(C)=O`, for which the Potency result in assay [1], in assay [4] and in assay [3] was “inactive” in each case.
Turning to `C=CC(=O)OCCCCCCCC`, the Potency result in assay [1] and in assay [4] was “inactive” throughout.
In the case of `CCC(C)(C)C(=O)O[C@H]1C[C@@H](C)C=C2C=C[C@H](C)[C@H](CC[C@@H]3C[C@@H](O)CC(=O)O3)[C@H]21`, the Potency result in assay [1] and in assay [4] was “inactive” in each case.
Take `CCCC(=O)c1ccccc1`: the Potency result in assay [1] and in assay [4] was “inactive” each time.
Take `CC(N)=O`: the Potency entry in assay [1], in assay [4], in assay [5], in assay [6] and in assay [3] was “inactive” each time.
Consider `CCCCCCCCCCCC[N+](C)(C)C`, for which the Potency entry in assay [1] and in assay [4] was “inactive” in each case.
Turning to `O=C(OCc1ccccc1)c1ccc(O)cc1`, the Potency entry in assay [1] is “inactive”. Further, in assay [4], the Potency was 6.86 µM (active) and 11.9 µM (active).
Turning to `CCN(CC)CCOc1ccc(/C(=C(\Cl)c2ccccc2)c2ccccc2)cc1`, the Potency in assay [1] is 49.6 µM (active); in assay [2] it was 24.8 µM (active); in assay [3], 55.6 µM (active) and 26.6 µM (active).
In the case of `CCCCCCCCCCCCCCCCCl`, in assay [1], the activity change, negative = cytotoxicity was 4.57% [at 19 µM]. Besides, in assay [4], the Potency entry was “inactive”.
Regarding `[Cl][In]([Cl])[Cl]`, the Potency entry in assay [1], in assay [4], in assay [5], in assay [7], in assay [6] and in assay [3] was “inactive” in each case. In assay [8], the outcome was inactive.
